USP30 inh: human USP30 deubiquitinase inhibition | inhibition, % at 25 µM | purified USP30, Ub-rhodamine cleavage fluorescence | actives 5.3% (n = 47,000) | Q70CQ3
USP17 block: human USP17-like deubiquitinase inhibition; actives 6.5% (n = 47,000); A8MUK1; purified USP17, Ub-rhodamine cleavage fluorescence, 3 h; AID 1645855; inhibition, % at 50 µM
USP28 inh: human USP28 deubiquitinase inhibition; actives 3% (n = 47,000); purified USP28, Ub-rhodamine cleavage fluorescence, 30 min; inhibition, % at 25 µM; Q96RU2
USP8 inh: blocks human USP8 ubiquitin-rhodamine cleavage; purified USP8, Ub-rhodamine cleavage fluorescence, 30 min; inhibition, % at 20 µM; actives 4.2% (n = 47,000); AID 1645853
The depositor's hits bear a star; · = not tested or not shown. Most compounds without a hit are left out; they make up all but 13% or so of the library. Cut-off read from the data, not from the text of the source: active = inhibition above about 30%; inactive = the rest.

SMILES	USP30 inh	USP17 block	USP28 inh	USP8 inh
O=C(COc1ccccc1F)Nc1ccc2c(c1)CN(C(=O)c1ccco1)CC2	27	26	41*	7
O=C(CSc1nnc2ccc(-c3ccc4c(c3)OCO4)nn12)NCC1CCCO1 (configuration not stated)	42*	·	10	13
COc1ccccc1Nc1cc(C)nc2nc(-c3ccco3)nn12	-32	41*	-4	-22
CC(=O)c1cccc(NC(=O)c2ccc(CN(c3ccc(C)c(C)c3)S(C)(=O)=O)cc2)c1	23	14	73*	6
O=c1ccc(S(=O)(=O)N2CCOCC2)cn1Cc1cccc(F)c1	13	-2	-9	0
Cc1cccc(NC(=O)CN2C(=O)CC(c3ccccc3)S(=O)(=O)c3ccccc32)c1C (configuration not stated)	-84	51*	-13	8
Cc1ccc(-c2c3c4n(c(-c5ccc(Cl)cc5)cn4c2C(=O)Nc2ccccc2Cl)CCCC3)cc1	8	20	11	43*
CC(OC(=O)c1ccc(N(C)C)cc1)C(=O)Nc1ccc2c(c1)OCCO2 (configuration not stated)	18	40*	26	-15
O=c1c2ccccc2n(Cc2ccccc2)c(=O)n1Cc1nc(-c2ccccc2)no1	30*	11	15	17
O=S(=O)(Nc1cccc(-c2nnc(Cc3ccc4c(c3)OCO4)o2)c1)c1ccccc1	27	11	32*	21
CN1CCN(Cc2cccnc2)C(=O)C12CCN(c1cnccn1)CC2	-74	-55	-35	-74
O=c1c2cnc3nc(C(F)(F)F)nn3c2ccn1CCN1CCOCC1	-56	-14	-12	-6
Cc1c(C(=O)NCC2(N3CCCCC3)CCCCC2)oc2c1ccc1ccccc12	-128	-24	-43	-33
O=C(c1ccc(F)cc1)N1CCc2cc(-c3csc(Nc4ccccc4)n3)ccc21	-135	-23	-8	-88
Cc1ccc(NC(=O)N2CCC3(CC2)Nc2ccccc2-n2cccc23)cc1	-5	-8	7	-202
O=c1c2[nH]c3ccc(F)cc3c2ncn1Cc1cccnc1	·	41*	·	-2
Cc1ccn2cc(-c3ccc(NC(=O)Cc4ccccc4)cc3)nc2n1	5	30	16	-3
CCn1cc(C(=O)N2CCOC(c3cccc(N)n3)C2)cn1 (configuration not stated)	2	-4	-1	0
O=C(c1ccncc1)N1CCC2(CC1)CC1(CO2)Nc2ccccc2-n2cccc21 (configuration not stated)	-79	38*	-1	71*
O=C(CN(Cc1ccccc1)S(=O)(=O)c1ccc(Cl)cc1)Nc1ccc(N2CCOCC2)cc1	-27	18	2	37*
COc1ccccc1-c1nc(Cn2nnc(C(=O)Nc3cc(C)cc(C)c3)c2N)c(C)o1	35*	66*	0	11
O=C(CCc1nc2ccccc2[nH]1)Nc1ccc2c(c1)OCCO2	·	27	·	0
COc1cc(C2CC(=O)Nc3nc(-c4ccccc4)[nH]c(=O)c32)cc(OC)c1O (configuration not stated)	66*	82*	65*	9
Cn1c(SCc2ccccc2F)nnc1-c1ccc2c(c1)OCCCO2	14	1	7	-2
O=C(Nc1ccc(NS(=O)(=O)c2ccc3c4c(cccc24)CC3)cc1)c1ccccc1	-61	50*	0	43*
SMILES	USP30 inh	USP17 block	USP28 inh	USP8 inh
CN(c1ccc(F)cc1)S(=O)(=O)c1ccc2[nH]cc(C(=O)N3CCOCC3)c(=O)c2c1	4	-9	4	-85
Cn1c(=O)cc(SCC(=O)N2CCN(Cc3ccc4c(c3)OCO4)CC2)c2ccc(Cl)cc21	1	-12	-12	-6
Cc1nn(-c2nc3ccccc3[nH]2)c2c1C(c1ccsc1)CC(=O)N2 (configuration not stated)	14	45*	-3	11
CCn1ncc2ccc(C(=O)NC3CC3)cc21	-14	-3	-12	-4
CCOc1cc2[nH]c(=O)n(CC3CCC(C(=O)N4CCN(c5ccccn5)CC4)CC3)c(=O)c2cc1OCC (configuration not stated)	6	19	-2	4
CCC(C)N1CNc2c(c(=O)[nH]c(=O)n2Cc2ccco2)C1 (configuration not stated)	39*	·	-4	8

Assay outcomes from PubChem.
